Assay results published in PubChem BioAssay (Tox21).
Results filed as inconclusive are left out. Unmarked numbers belong to inactive results. Active and inactive are the calls of the source. Unless noted, calls come from the whole dose curve; as a rule, active = well fitted cell-killing curve with a large enough effect in the repeat runs; inconclusive = weak or mixed curves, or effect the other way; inactive = no such curve, though single readings can be large or run the other way.

Biological target: Peroxisome proliferator-activated receptor gamma (Homo sapiens) (UniProt P37231)
Sequence (P37231 whole entry, looked up): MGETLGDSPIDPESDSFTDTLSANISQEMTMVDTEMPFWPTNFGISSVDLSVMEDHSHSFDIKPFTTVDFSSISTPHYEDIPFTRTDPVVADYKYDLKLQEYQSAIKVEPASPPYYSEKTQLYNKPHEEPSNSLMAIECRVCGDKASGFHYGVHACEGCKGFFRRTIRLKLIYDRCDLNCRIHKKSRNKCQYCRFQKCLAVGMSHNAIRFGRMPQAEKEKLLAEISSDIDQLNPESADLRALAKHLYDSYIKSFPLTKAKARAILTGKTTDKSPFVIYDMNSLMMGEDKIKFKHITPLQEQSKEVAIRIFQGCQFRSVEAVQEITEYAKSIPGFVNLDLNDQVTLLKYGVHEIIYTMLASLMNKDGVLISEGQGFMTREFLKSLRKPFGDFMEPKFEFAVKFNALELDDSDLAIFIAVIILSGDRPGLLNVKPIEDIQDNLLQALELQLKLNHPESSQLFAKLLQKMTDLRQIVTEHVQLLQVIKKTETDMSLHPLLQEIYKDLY
Assay: qHTS assay to identify small molecule agonists of the peroxisome proliferator-activated receptor gamma (PPARg) signaling pathway (AID 743094; active = well fitted activation curve with a large enough effect in the signal ratio in the repeat runs, not every such curve was filed as active; the % refers to the signal ratio)
Settings: HEK293H PPARg-UAS-bla, beta-lactamase FRET ratio, 17 h; series mostly up to 57 µM; activation: at the top concentration
Method in brief: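 GeneBLAzer PPARg UAS-bla HEK293H cells carrying a stably integrated beta-lactamase reporter were pre-incubated 5 h at 37C, then exposed to compounds in DMSO for 17 h at 37C; LiveBLAzer B/G FRET substrate was added for 1 h at room temperature and fluorescence read.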
% is set by controls: 0 for no effect and ±100 for the full control effect.

Row | SMILES | activation | Potency
1 | COC(=O)c1ccccc1OC | -0.715% | 
2 | C=C(C)c1cccc(C(=C)C)c1 | -3.87% | 
3 | O=C1CCc2cc(OCCCCc3nnnn3C3CCCCC3)ccc2N1 | 1.04% | 
4 | CCCC1CCC(=O)CC1 | 2.52% | 
5 | O=C(Nc1ccc2c(O)c(N=Nc3ccc(N=Nc4ccc(S(=O)(=O)O)cc4)cc3)c(S(=O)(=O)O)cc2c1)c1ccccc1 | -3.48% | 
6 | OC1CCCc2ccccc21 (stereo not given) | 0.0515% [at 78.9 µM] | 
7 | CCCCN(CCCC)CC(O)c1cc(Cl)cc2c1-c1ccc(Cl)cc1/C2=C/c1ccc(Cl)cc1 (stereo not given) | -4.91% | 
8 | O=[N+]([O-])c1ccc(F)c(Cl)c1 | -0.495% | 
9 | O=C(/C=C/c1ccccc1)OC/C=C/c1ccccc1 | 0.564% | 
10 | CCN(CCN)c1cccc(C)c1 |  | inactive
11 | CCC(C)n1ncn(-c2ccc(N3CCN(c4ccc(OC[C@H]5CO[C@](Cn6cncn6)(c6ccc(Cl)cc6Cl)O5)cc4)CC3)cc2)c1=O (stereo not given in full) | -0.591% | 
12 | CCCCC/C=C\C/C=C\CCCCCCCC(=O)O | 6.95% | 
13 | CCc1cccc(CC)c1NC(=O)CN(CC(=O)O)CC(=O)O | 0.593% [at 26.2 µM] | 
14 | CC(C)(C)C1CCC(=O)CC1 | 0.0782% | 
15 | COc1cc(S(=O)(=O)O)c(C)cc1N=Nc1c(O)ccc2cc(S(=O)(=O)O)ccc12 | -4.07% | 
16 | OC[C@H]1O[C@H](O[C@H]2O[C@H](CO)[C@@H](O)[C@H](O)[C@H]2O)[C@H](O)[C@@H](O)[C@@H]1O | 1.05% [at 78.9 µM] | 

Biological target: Peroxisome proliferator-activated receptor gamma (Homo sapiens) (UniProt P37231)
Assay: qHTS assay to identify small molecule antagonists of the peroxisome proliferator-activated receptor gamma (PPARg) signaling pathway (AID 743191; calls by dose curve; note: nearly all actives have a fitted effect of over 30% in size)
Settings: HEK293H PPARg-UAS-bla, beta-lactamase ratio, antagonist, 17 h; series mostly up to 62.6 µM; ratio activity, negative = inhibition: at the top concentration
Method in brief: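 GeneBLAzer PPARg UAS-bla HEK293H cells carrying a UAS-driven beta-lactamase reporter were plated at 3000 cells/well, preincubated 5 h at 37C, then given compound for 17 h at 37C; LiveBLAzer B/G FRET substrate was read after 1 h at room temperature.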

Row | SMILES | ratio activity, negative = inhibition
17 | CC(C)OC(=O)C(O)(CC(=O)O)CC(=O)O | 4.33%
18 | C[C@@H](O)[C@H](N)C(=O)O | -13.5% [at 29.1 µM]
19 | OC/C=C/CO | -9.88%
20 | C1CCC(SSC2CCCCC2)CC1 | 5.18%
21 | C=Cc1ccccc1C=C | -1.48% [at 232 µM]
22 | CN(C)Cc1ccccc1O | 1.05%
23 | O=[N+]([O-])c1ccc(O)cc1C(F)(F)F | 5.58%
24 | O=C(O)[C@H](O)[C@@H](O)[C@H](O[C@@H]1O[C@H](CO)[C@H](O)[C@H](O)[C@H]1O)[C@H](O)CO | 0.705%
25 | O=C(O)O | -1.11% [at 5.95 µM]
26 | O=C(O)c1cccc(C(F)(F)F)c1 | -1.21%
27 | CCCCCCOC(=O)C(C)CC (stereo not given) | -5.89%
28 | Clc1ccnc(Cl)n1 | -4.44% [at 81.1 µM]
29 | CN1CCCCC1CCN1c2ccccc2Sc2ccc(S(C)=O)cc21 (stereo not given) | 0.437%
30 | Cc1ccc(-c2ccccc2)cc1 | -0.773%
31 | C=C(C)c1cccc(C(=C)C)c1 | 8.7%
32 | O=C1CCc2cc(OCCCCc3nnnn3C3CCCCC3)ccc2N1 | 5.55%
33 | CCCC1CCC(=O)CC1 | 3.84%
34 | O=C(Nc1ccc2c(O)c(N=Nc3ccc(N=Nc4ccc(S(=O)(=O)O)cc4)cc3)c(S(=O)(=O)O)cc2c1)c1ccccc1 | 1.03%
35 | OC1CCCc2ccccc21 (stereo not given) | -4.37% [at 81.1 µM]
36 | O=[N+]([O-])c1ccc(F)c(Cl)c1 | -16.8%
37 | O=C(/C=C/c1ccccc1)OC/C=C/c1ccccc1 | 12%
38 | CCN(CCN)c1cccc(C)c1 | 2.36% [at 81.1 µM]
39 | CCC(C)n1ncn(-c2ccc(N3CCN(c4ccc(OC[C@H]5CO[C@](Cn6cncn6)(c6ccc(Cl)cc6Cl)O5)cc4)CC3)cc2)c1=O (stereo not given in full) | 6.78%
40 | CC(C)(C)C1CCC(=O)CC1 | 0.724%
41 | COc1cc(S(=O)(=O)O)c(C)cc1N=Nc1c(O)ccc2cc(S(=O)(=O)O)ccc12 | 1.76%
42 | OC[C@H]1O[C@H](O[C@H]2O[C@H](CO)[C@@H](O)[C@H](O)[C@H]2O)[C@H](O)[C@@H](O)[C@@H]1O | 4.43% [at 81.1 µM]

Tested on: not listed separately
Assay: qHTS assay to identify small molecule antagonists of the peroxisome proliferator-activated receptor gamma (PPARg) signaling pathway - cell viability counter screen (AID 743194); note: nearly all actives have a fitted effect of over 55% in size
Settings: PPARg-bla HEK293H viability, CellTiter-Glo luminescence, 17 h, co-treated with 50 nM rosiglitazone; series mostly up to 62.6 µM; activity change, negative = cytotoxicity: at the top concentration
Method in brief: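 PPARg-UAS-bla HEK293H cells were plated, rested 5 h at 37 C, then treated with compounds plus rosiglitazone (50 nM final) for 17 h at 37 C; viability was then read by CellTiter-Glo luminescence after 30 min at room temperature.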

Row | SMILES | activity change, negative = cytotoxicity
43 | c1ccc(SSc2ccccc2)cc1 | 6.65% [at 81.1 µM]
44 | Cl[Si](Cl)(c1ccccc1)c1ccccc1 | -26.8% [at 81.1 µM]
45 | Cc1cc(C(C)(C)C)cc(C)c1CC1=NCCN1 | -6.29%
46 | CC(C)OC(=O)C(O)(CC(=O)O)CC(=O)O | 6.46%
47 | C[C@@H](O)[C@H](N)C(=O)O | 5.19% [at 29.1 µM]
48 | C1CCC(SSC2CCCCC2)CC1 | 3.31%
49 | C=Cc1ccccc1C=C | 4.67% [at 232 µM]
50 | CCOC(=O)Cn1cccc1-c1nc(-c2ccc(OC)cc2)c(-c2ccc(OC)cc2)s1 | -8.51%
51 | CN(C)Cc1ccccc1O | 18.1%
52 | O=C(O)[C@H](O)[C@@H](O)[C@H](O[C@@H]1O[C@H](CO)[C@H](O)[C@H](O)[C@H]1O)[C@H](O)CO | 8.04%
53 | O=C(O)O | 0.913% [at 5.95 µM]
54 | C[C@H]1NCc2cc(-c3ccc4c(=O)c(C(=O)O)cn(C5CC5)c4c3OC(F)F)ccc21 | 9.6% [at 29.1 µM]
55 | CC(C)(c1cc(Br)c(OCC(Br)CBr)c(Br)c1)c1cc(Br)c(OCC(Br)CBr)c(Br)c1 (stereo not given) | -8.45%
56 | CCCCCCOC(=O)C(C)CC (stereo not given) | -7.8%
57 | Clc1ccnc(Cl)n1 | 7% [at 81.1 µM]
58 | CN1CCCCC1CCN1c2ccccc2Sc2ccc(S(C)=O)cc21 (stereo not given) | -16%
59 | Cc1cc(C(C)(C)C)c(O)c(C)c1Cn1c(=O)n(Cc2c(C)cc(C(C)(C)C)c(O)c2C)c(=O)n(Cc2c(C)cc(C(C)(C)C)c(O)c2C)c1=O | -27.2%

Row | SMILES | activity change, negative = cytotoxicity
60 | Cc1ccc(-c2ccccc2)cc1 | 2.86%
61 | C=C(C)C(=O)OCCCCCCCCCC | 17.8% [at 81.1 µM]
62 | COC(=O)c1ccccc1OC | 6.52%
63 | C=C(C)c1cccc(C(=C)C)c1 | -3.11%
64 | O=C1CCc2cc(OCCCCc3nnnn3C3CCCCC3)ccc2N1 | -6.35%
65 | O=C(Nc1ccc2c(O)c(N=Nc3ccc(N=Nc4ccc(S(=O)(=O)O)cc4)cc3)c(S(=O)(=O)O)cc2c1)c1ccccc1 | 2.05%
66 | OC1CCCc2ccccc21 (stereo not given) | -3.9% [at 81.1 µM]
67 | CCCCN(CCCC)CC(O)c1cc(Cl)cc2c1-c1ccc(Cl)cc1/C2=C/c1ccc(Cl)cc1 (stereo not given) | -26.6%
68 | O=[N+]([O-])c1ccc(F)c(Cl)c1 | 4.03%
69 | O=C(/C=C/c1ccccc1)OC/C=C/c1ccccc1 | -11.2%
70 | CCN(CCN)c1cccc(C)c1 | 6.25%
71 | CCC(C)n1ncn(-c2ccc(N3CCN(c4ccc(OC[C@H]5CO[C@](Cn6cncn6)(c6ccc(Cl)cc6Cl)O5)cc4)CC3)cc2)c1=O (stereo not given in full) | -11.8%
72 | CCCCC/C=C\C/C=C\CCCCCCCC(=O)O | -20.4%
73 | CCc1cccc(CC)c1NC(=O)CN(CC(=O)O)CC(=O)O | 5.83%
74 | CC(C)(C)C1CCC(=O)CC1 | -0.356%
75 | COc1cc(S(=O)(=O)O)c(C)cc1N=Nc1c(O)ccc2cc(S(=O)(=O)O)ccc12 | 15.9%
